This passage reports growth inhibition results from PubChem BioAssay (NCI).

Assay [1] in a line: NCI Yeast Anticancer Drug Screen. Data for the rad50 strain (AID 155).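 Further: 0% = growth of vehicle-only cultures of the same strain.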 The settings on record: S. cerevisiae rad50 strain growth inhibition, hits give high values. In short, it runs like this: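 Relative growth inhibition (compound vs vehicle) was measured in yeast with a defined repair-gene alteration.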
Assay [2] in a line: NCI Yeast Anticancer Drug Screen. Data for the mec2-1 strain (AID 157). The settings on record: S. cerevisiae mec2-1 strain, hits give high values. In short, it runs like this: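 mec2-1 yeast strain, carrying an alteration in DNA damage repair or cell cycle control, was exposed to compounds; growth inhibition was measured relative to vehicle-treated controls.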
The nature of assay [3]: NCI Yeast Anticancer Drug Screen. Data for the sgs1 mgt1 strain (AID 161).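 Further: 0% = growth of cultures given vehicle only.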 Particulars: S. cerevisiae sgs1 mgt1 strain, hits give high values. A digest of the protocol: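 Compounds are added to genetically altered yeast, and growth is compared with cultures given vehicle alone to give percent inhibition.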
Assay [4] can be described thus: NCI Yeast Anticancer Drug Screen. Data for the cln2 rad14 strain (AID 165).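 Further: 0% = growth equal to vehicle treated cultures.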 Particulars: S. cerevisiae cln2 rad14 strain, hits give high values. A digest of the protocol: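 Yeast carrying cln2 and rad14 alterations (cell cycle control and DNA damage repair) were exposed to compounds. Growth inhibition was measured against vehicle-treated controls.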
Assay [5] is described as follows: NCI Yeast Anticancer Drug Screen. Data for the bub3 strain (AID 167). The settings on record: S. cerevisiae bub3 mutant strain, hits give high values. In short, it runs like this: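 Screening used yeast with an engineered genetic alteration affecting cell cycle control. Compound-exposed cultures were compared with vehicle cultures, and reduced growth was taken as inhibition.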

Assay [6] in a line: NCI Yeast Anticancer Drug Screen. Data for the mlh1 rad18 strain (AID 175). The settings on record: S. cerevisiae mlh1 rad18 strain growth inhibition, hits give high values. A digest of the protocol: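 Growth inhibition of the yeast strain was measured after compound exposure and expressed relative to vehicle-treated controls. The strain carries defined defects in DNA damage repair.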

The mark [7] stands for this setting: at 5.0 µM (retest, dose inferred, filed as 0.5).
The mark [8] stands for this setting: at 50.0 µM (retest, dose inferred, filed as 5.0).

Each structure is given as a SMILES string. About 79,000 compounds went through this panel and 15% of them were active in at least one assay; those are over-represented in the sample as a whole. Values without a mark were called inactive. Active and inactive are the calls of the source. No stated cut-off is given here; in the data, active means growth inhibition above about 70%; inactive means the rest.

As for `O=CC(=O)CC(O)CO` (stereo not drawn), the growth inhibition is 0% in assay [1] (setting [7]); 74% (active) in assay [1] (setting [8]); 78.4% (active) in assay [1] (at 50.0 µM); 5% in assay [2] (setting [7]); 69% in assay [2] (setting [8]); 72.9% (active) in assay [2] (at 50.0 µM). Besides, the growth inhibition in assay [3] (setting [7]) is 4%; in assay [3] (setting [8]) it was 81% (active); in assay [3] (at 50.0 µM) it was 67.6%; in assay [4] (setting [7]), 1%; in assay [4] (setting [8]), 94% (active); in assay [4] (at 50.0 µM) it was 89.3% (active). Moreover, the growth inhibition in assay [5] (setting [7]) is 0%; in assay [5] (setting [8]), 87% (active); in assay [5] (at 50.0 µM) it was 98.7% (active); in assay [6] (setting [7]), -14%; in assay [6] (setting [8]), 67%; in assay [6] (at 50.0 µM) it was 76.3% (active).
For `OC1(c2ccc(Br)cc2)C2CCCCC2C2CCCCC21` (stereo not drawn), the growth inhibition is 36% in assay [1] (setting [7]); 92% (active) in assay [1] (setting [8]); 98% (active) in assay [1] (at 50.0 µM); 7% in assay [2] (setting [7]); 95% (active) in assay [2] (setting [8]); 98.5% (active) in assay [2] (at 50.0 µM). Besides, the growth inhibition in assay [3] (setting [7]) is 18%; in assay [3] (setting [8]) it was 95% (active); in assay [3] (at 50.0 µM) it was 98.3% (active); in assay [4] (setting [7]), -4%; in assay [4] (setting [8]), 92% (active); in assay [4] (at 50.0 µM), 97.7% (active). Further, the growth inhibition in assay [5] (setting [7]) is 7%; in assay [5] (setting [8]), 93% (active); in assay [5] (at 50.0 µM) it was 98.4% (active); in assay [6] (setting [7]) it was 10%; in assay [6] (setting [8]), 95% (active); in assay [6] (at 50.0 µM), 98.2% (active).
For `Oc1ccc2oc3ccccc3c2c1`, the growth inhibition in assay [1] (setting [7]) was 9%; in assay [1] (setting [8]), 94% (active); in assay [1] (at 50.0 µM), 94.5% (active); in assay [2] (setting [7]) it was 0%; in assay [2] (setting [8]) it was 87% (active); in assay [2] (at 50.0 µM), 76% (active). Further, the growth inhibition in assay [3] (setting [7]) was 0%; in assay [3] (setting [8]), 82% (active); in assay [3] (at 50.0 µM), 84.3% (active); in assay [4] (setting [7]), -3%; in assay [4] (setting [8]), 46%; in assay [4] (at 50.0 µM) it was 75.5% (active). Moreover, the growth inhibition in assay [5] (setting [7]) is 0%; in assay [5] (setting [8]) it was 92% (active); in assay [5] (at 50.0 µM) it was 88.4% (active); in assay [6] (setting [7]) it was 3%; in assay [6] (setting [8]), 94% (active); in assay [6] (at 50.0 µM), 94.5% (active).
As for `C=[CH][Sn]([CH]=C)([S]c1cccc2cccnc12)[S]c1cccc2cccnc12`, the growth inhibition in assay [1] (setting [7]) is 12%; in assay [1] (setting [8]), 99% (active); in assay [1] (at 50.0 µM), 92% (active); in assay [2] (setting [7]), 16%; in assay [2] (setting [8]), 100% (active); in assay [2] (at 50.0 µM), 91.5% (active). Besides, the growth inhibition in assay [3] (setting [7]) was 27%; in assay [3] (setting [8]), 99% (active); in assay [3] (at 50.0 µM) it was 92.3% (active); in assay [4] (setting [7]), 16%; in assay [4] (setting [8]) it was 99% (active); in assay [4] (at 50.0 µM) it was 75.5% (active). Also, the growth inhibition in assay [5] (setting [7]) is 19%; in assay [5] (setting [8]) it was 94% (active); in assay [5] (at 50.0 µM) it was 83.7% (active); in assay [6] (setting [7]), 18%; in assay [6] (setting [8]), 99% (active); in assay [6] (at 50.0 µM), 91.8% (active).
Consider `CC(C)CN(CC(C)C)CN1C(=O)/C(=C/c2ccc([N+](=O)[O-])cc2)SC1=S`, for which the growth inhibition in assay [1] (setting [7]) was 16%; in assay [1] (setting [8]) it was 53%; in assay [1] (at 50.0 µM), 63.2%; in assay [2] (setting [7]), 8%; in assay [2] (setting [8]), 61%; in assay [2] (at 50.0 µM) it was 40.3%. The growth inhibition in assay [3] (setting [7]) was 11%; in assay [3] (setting [8]), 59%; in assay [3] (at 50.0 µM), 67.7%; in assay [4] (setting [7]) it was 37%; in assay [4] (setting [8]), 44%; in assay [4] (at 50.0 µM) it was 46.9%. The growth inhibition in assay [5] (setting [7]) was 4%; in assay [5] (setting [8]), 37%; in assay [5] (at 50.0 µM) it was 41.2%; in assay [6] (setting [7]), 26%; in assay [6] (setting [8]), 66%; in assay [6] (at 50.0 µM), 71.2% (active).
For `CCC12C=CCN3CCC4(c5cc(C(c6ccccn6)c6cc7ccccc7n6C)c(OC)cc5N(C)C4C(O)(C(=O)OC)C1OC(C)=O)C32` (stereo not drawn), the growth inhibition was 4% in assay [1] (setting [7]); 0% in assay [1] (setting [8]); 68.3% in assay [1] (at 50.0 µM); 46% in assay [2] (setting [7]); 0% in assay [2] (setting [8]); 81.5% (active) in assay [2] (at 50.0 µM). The growth inhibition in assay [3] (setting [7]) was -1%; in assay [3] (setting [8]), 2%; in assay [3] (at 50.0 µM), 49.6%; in assay [4] (setting [7]), -2%; in assay [4] (setting [8]), -5%; in assay [4] (at 50.0 µM), 83.3% (active). The growth inhibition in assay [5] (setting [7]) was -2%; in assay [5] (setting [8]), -3%; in assay [5] (at 50.0 µM), 65%; in assay [6] (setting [7]), 3%; in assay [6] (setting [8]), 11%; in assay [6] (at 50.0 µM) it was 94.7% (active).
